Screening data (PubChem)
Pf Dd2 inh: Plasmodium falciparum Dd2 growth inhibition; P. falciparum Dd2 growth, SYBR Green, 72 h; Potency, µM (top dose mostly 28.9 µM), usual class: inhibitors; 120,000 compounds, 4.3% hits; AID 1347417; active = well fitted inhibition curve with a large enough effect; also: nearly all actives have a fitted effect of over 65% in size
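Infected erythrocytes (Dd2, 0.3% parasitemia, 2.5% hematocrit final) are added to compound in RPMI-1640/Albumax II medium, grown 72 h at 37C in low oxygen, then lysed with saponin/Triton-X containing SYBR Green and read by fluorescence.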
Of the large screens only hits and unclear results are named; the others gave an inactive call. Shown is part of a subset that was picked to be rich in hits.

Cc1cnc(C(=O)N2CCC(N3C(=O)C4(CCCCC4)C3c3ccccc3)CC2)cn1 (stereo not drawn)	none
COc1ccccc1N1CCN(CCCNC(=O)c2cnn(-c3cccc(Cl)c3)c2C2CCN(C(=O)OC(C)(C)C)CC2)CC1	Pf Dd2 inh 2µM
O=C1CC(c2ccccc2)N(C(=O)CNC(=O)c2nccc3ccccc23)CCCCCCN1 (stereo not drawn)	Pf Dd2 inh 0.355µM
CCn1nccc1C(=O)N1CCC(c2noc(-c3cnccn3)n2)C1 (stereo not drawn)	none
CCOc1cc(=O)n2c(c1C(=O)Nc1ccc(C)cc1Cl)CCCC2	none
COc1ccccc1N1CCN(C(=O)c2cc3ccc4ccc(C)[nH]c4c3n2)CC1	Pf Dd2 inh 13µM
CN(C)C(=O)c1ccc(OC2CCN(C(=O)c3ccc(F)cc3F)CC2)nc1	none
COCc1cc(C[C@@H]2CC[C@H](O)[C@@H](CN(C(=O)Nc3ccc(OC)cc3)C(=O)Nc3ccc(OC)cc3)O2)no1	none
CCn1c(=O)n(CC)c2cc(N3CCCCC3)c(NC(=O)Nc3ccccc3C(F)(F)F)cc21	Pf Dd2 inh 10µM
COCCN1CCC(N2CCN(S(=O)(=O)c3ccc(C(F)(F)F)cc3)CC2)C1=O (stereo not drawn)	none
COc1ccc(-n2nc3ccc(NC(=O)COc4ccc(C)c(C)c4)cc3n2)cc1	none
Cc1ccccc1NC1CCn2c(nc(C)c2C(=O)Nc2ccccc2)C1 (stereo not drawn)	none
Cc1ccc(C(=O)N2CCCn3ccnc3C2C(C)C)c(=O)[nH]1 (stereo not drawn)	none
O=C1Nc2ccc(Br)cc2C(=O)N2CCN(C(=O)c3cccc(F)c3)C[C@H]12	none
O=C(NCc1ccccc1)c1ccccc1OC1CN(Cc2ccc(F)c(F)c2)C1	none
O=C(c1ccccc1F)N1CCC2(CC1)CC(OCC1CC1)CCO2 (stereo not drawn)	none
CCOc1ccc(CN2CCCC(CCC(=O)Nc3ccccc3F)C2)cc1CO (stereo not drawn)	none
Cn1nc(-c2ccccc2)cc1[C@H]1CN2CC[C@H]1C[C@@H]2CNS(=O)(=O)Cc1ccccc1	none
COCCNc1ccc(-c2nc(-c3ccco3)no2)cc1[N+](=O)[O-]	none
O=C1NCc2ccccc2CC12CCN(Cc1ccccc1)CC2	none
CC(=O)N[C@H]1[C@H](O)[C@H](O)C[C@@H]1c1ccc(C(F)(F)F)cc1	none
c1ccc(Cc2nnc([C@H]3CCN(Cc4ccncc4)C3)o2)cc1	none
COc1ccc2c(c1)OCC(C(=O)NCCNc1cc(C)ccn1)C2 (stereo not drawn)	none
COc1ccc(-c2cc(-c3cnn(C)c3)cn3cncc23)cn1	Pf Dd2 inh 10µM
Cn1nccc1C(=O)N1CC(c2ncc3c(-c4ccccc4)nccn23)C1	none
COCc1nc(C2CCCN(C(=O)COc3cccc(C)c3)C2)no1 (stereo not drawn)	none
COC(=O)CNC(=O)C1CCc2nnc(-c3ccccc3OC)n21 (stereo not drawn)	none
O=C(CCC[C@@H]1[C@H]2CCCN3CCC[C@@H](CN1Cc1cccnc1)[C@@H]23)NCCN1CCOCC1	none
C=Cc1ccc(CSc2nc(-c3ccc(Cl)cc3)nc3c2Cc2c(CO)cnc(C)c2O3)cc1	Pf Dd2 inh 11µM
CCCNC(=O)N1CC(Oc2ccccc2-c2nc(CCOC)no2)C1	none
Cc1cc(C)c(Cn2c(=O)n(Cc3ccccc3)c(=O)c3c(C)c(C)sc32)c(C)c1	none
CC(NC(=O)c1coc(COc2ccc(F)cc2Cl)n1)c1cnn(C)c1 (stereo not drawn)	none
COc1cc(F)ccc1-c1cc(C(=O)NCCc2cnc[nH]2)c2c(c1)N(C)CCO2	none
CC(C)(C)C1CCc2nc(NC(=O)Cc3ccccc3)sc2C1 (stereo not drawn)	Pf Dd2 inh 11µM
COc1ccc(S(=O)(=O)N2CCC3(CC2)CC(OC)CCO3)cc1 (stereo not drawn)	none
O=C(Nc1ccon1)[C@@H]1C[C@@H](c2ccc(F)cc2)N([S+](=O)([O-])c2ccccc2)C1	none
O=C(NC(C(=O)N1CCCCC1)C1CCN(C(=O)c2ccccc2)CC1)c1ccccc1Cl (stereo not drawn)	none
COc1ccc(CC(=O)Nc2sc3c(c2C(=O)Nc2ccccc2)CCCCC3)cc1	none
CCOc1ccc(CN2CCc3nn(C)c(=O)n3CC2)cc1OC	none
CCn1cc(-c2ccc(C)cc2)cc1C(=O)N1CCC(C)CC1	none
CCN1CCN(Cc2cc3ccc(C)cc3nc2-c2ccc(OC)c(OC)c2)CC1	none
O=C1CC(c2ccccc2)N(C(=O)CNC(=O)c2n[nH]c3ccccc23)CCCCCN1 (stereo not drawn)	none
O=C1CC(c2noc(-c3cc(F)ccc3F)n2)CN1c1ccc(F)cc1 (stereo not drawn)	none
COc1ccc(OC)c(CCNc2ncnc3onc(-c4ccc(Cl)cc4)c23)c1	Pf Dd2 inh 11µM
Cc1cc(CNC(=O)c2cccc(F)c2F)c2[nH]c(C)c(C)c2c1	Pf Dd2 inh 10µM
OCc1ccc(CN2C[C@H](O)C[C@H]2c2nc(Cc3ccc(F)cc3Cl)no2)o1	none
O=C(NCC1CN(C(=O)CCc2ccccc2)CC12CN(c1ccccc1)C2)c1ccccc1 (stereo not drawn)	none
CCc1ccc(NC(=O)c2ccc3c(c2)N(Cc2ccc(C)cc2)CCS3)cc1	Pf Dd2 inh 8.9µM
O=C(O)CCCC(=O)N1Cc2ccccc2CC2(CCCCN2CC2CCCC2)C1 (stereo not drawn)	none
COCCC1(NC(=O)C2CCOCC2)CCN(C(=O)CCc2ccc(OC)cc2)CC1	none
Cn1cc(CC(=O)N2CCCc3ncc(C(=O)NCc4ccoc4)cc32)c2ccccc21	none
O=c1c2ccccc2nc(/C=C/c2cccc3ccccc23)n1-c1ccccc1Cl	none
CCN1CCN(c2cc3c(cc2F)c(=O)c(S(=O)(=O)c2ccccc2)cn3C)CC1	none
CCc1cccc(NC(=O)C2Cn3cccc3C(=O)N2)c1 (stereo not drawn)	none
COc1ccc(-c2nnc([C@H]3CCN(S(C)(=O)=O)C3)o2)cc1	none
COc1ccc(N2CC3CCC(C2)N3Cc2ccc(-c3ccccc3)cc2)cc1	none
O=C(O)C1(Oc2ccc3ncccc3c2)CCN(Cc2cccnc2)CC1	none
Cc1nn(-c2ccc(F)cc2)c(C)c1[C@@H]1C=C[C@@H](NS(=O)(=O)c2cccs2)C1	none
COc1ccc(C(CNC(=O)Cc2ccc(Cl)cc2)N2CCOCC2)cc1 (stereo not drawn)	none
COc1ccc(Cl)cc1NC(=O)CSC1=Nc2ccccc2C2=NC(CCC(=O)NCc3ccc(F)cc3)C(=O)N12 (stereo not drawn)	none
O=C1Nc2ccccc2CC12CCN(Cc1ccsc1)CC2	Pf Dd2 inh 11µM
CN(Cc1ccccc1)C(=O)CSc1c2c(nc3ccc(Cl)cc13)CCCC2	none
CCOc1ccc(NC(=O)C2CCCN(c3nnc(C)c4c(C)n(-c5ccccc5)nc34)C2)cc1 (stereo not drawn)	none
Cc1ccc(NC(=O)Cn2c(=O)n(-c3ccccc3)c(=O)c3ccc(C(=O)NCc4ccc5c(c4)OCO5)cc32)cc1	none
Cc1oc(C(O)c2ccccc2)nc1C(=O)N1CCC(n2c(=O)[nH]c3ccccc32)CC1 (stereo not drawn)	none
CCNC(=O)C1CCN(c2nnc(C)c3c(C)n(-c4ccc(OC)cc4)nc23)CC1	Pf Dd2 inh 8.91µM
CC(C)CCNC(=O)c1cnc2c(c1)N([S+](=O)([O-])c1cccnc1)CCC2	none
COCCNc1cc(-c2cncc(C(=O)N3CCOCC3)n2)c2cc[nH]c2n1	none
CCOc1ccccc1C(=O)NC1CCN(c2cc(-c3ccc(OC)cc3)[nH]n2)CC1	none
Cc1ccc(NC(=O)c2cc3c(-c4ccccc4)nn(-c4ccccc4)c3s2)cc1	Pf Dd2 inh 2.8µM
